SMILES strings stand for the structures. Where “and” joins values, the source holds several entries; their conditions need not be identical. Equal entries are not always repeated. Calls of active or inactive are those of the source.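 The calls were made as follows, unless noted: active = thallium flux through the channel raised or lowered by more than 3 SD from vehicle-only wells, actives on both sides; inactive = the rest.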

Test [1] is described as follows: Wnt pathway potentiators raising nuclear beta-catenin – imaging, WNT3A-conditioned medium, mouse C2C12, NPC library, primary screen (AID 1117326; in the data active = nuclear beta-catenin stimulation mostly above about 4.2%, no sharp cut-off; inactive = mostly below about 10%). To be noted: stronger effect = higher value.
The nature of test [2]: stimulators of insulin release from INS-1E, primary screen, cell-based, 5 mM glucose, NPC library (AID 1117329;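 active = compound raises insulin release from rat beta cells at 5 mM glucose, no numeric limit stated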). To be noted: rat INS-1E insulin secretion, at 10 µM, stronger effect = higher value.
The nature of test [3]: growth inhibition of GSK3B-pretreated HCT116 cells – cell-based, CellTiter-Glo, 0.2 to 20 µM (AID 1117336;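 active = compounds lowering colon cancer cell viability after pretreatment blocking the GSK3B kinase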). To be noted: HCT116 viability after GSK3B inhibitor, at 20 µM, stronger effect = higher value. For orientation: Cellular ATP, detected with luciferase, serves as a proxy for viable cell number.
Test [4] in a line: inhibition of endothelial tube formation, primary screen, imaging, VEGF stimulated, CD31 staining, tube area, NPC library (AID 1117340;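 active = compound that reduces growth-factor-driven endothelial tube area in a mixed cell culture, no cutoff stated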). The settings on record: VEGF-stimulated ADSC/ECFC co-culture, at 10 µM, stronger effect = higher value.
Test [5] can be described thus: GLP1 release stimulators, primary, NCI-H716, NPC library (AID 1117341;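 active = compound raises GLP1 secretion from the human gut endocrine cells, with no numeric limit stated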). To be noted: NCI-H716 cells, at 10 µM, stronger effect = higher value.
Test [6] in a line: HCT116 colon cancer cell growth inhibition, primary screen, CellTiter-Glo luminescence, NPC library (AID 1117342;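 active = compounds that lower survival of HCT116 colon cancer cells in the luminescence readout, no numeric limit stated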). To be noted: at 20 µM (top of the series).
Test [7] can be described thus: reduced SW480 viability measured with CellTiter-Glo, NPC library, primary (AID 1117343;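 active = compounds that lower viability of the colon cancer cells in the luminescence readout, with no numeric limit stated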). The settings on record: CellTiter-Glo luminescence; at 20 µM (top of the series).
Test [8] can be described thus: NPC library primary testing for decreased DLD-1 cell viability via CellTiter-Glo (AID 1117346;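 active = compounds that lower survival of DLD-1 colon cancer cells in the luminescence readout, no cutoff given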). The settings on record: DLD-1 viability, CellTiter-Glo luminescence; at 20 µM (top of the series).
Test [9] has as its target 6-phosphogluconate dehydrogenase, decarboxylating (Homo sapiens) (UniProt P52209). In words: inhibition of human phosphogluconate dehydrogenase – biochemical, recombinant enzyme, NADPH absorbance, primary screen (AID 1159550;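 active = at least 20% inhibition of 6-phosphogluconate dehydrogenase activity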). To be noted: recombinant 6PGD, NADPH absorbance 341 nm; at 10 µM; stronger effect = higher value.
Test [10] is described as follows: modulation of C. elegans fzo-1 (AID 1259413; call rule not given here;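 also: fzo-1 mutant C. elegans worms in liquid wells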). The settings on record: C. elegans fzo-1 modulator screen, mean read-out; stronger effect = higher value.
Test [11] in a line: EMT-state selective cytotoxicity in co-culture – imaging, PC-3E GFP, TEM4-18 mCherry, primary screen (AID 1345086;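 active = compounds killing one labelled cell type while sparing the other, by normalised counts and ratio limits, not self-fluorescent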;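 as to all read-outs here: cells exposed to compound for 72 h before imaging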;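 as to red/green cell ratio (normalised): normalised mesenchymal count divided by normalised epithelial count so high means epithelial killing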). To be noted: PC-3E GFP / TEM4-18 mCherry co-culture, imaging cell counts, at 1 µM; for red/green cell ratio (normalised): actives lie on both sides, counts scaled to control wells, 1 = unselective.
The nature of test [12]: MELAS cybrid and Rieske KO viability enhancers – cell-based, MELAS cybrids, Rieske KO mouse fibroblasts, CellTiter-Glo, primary screen (AID 1508586;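 active = mean z-score across replicates of 1.96 or higher in either the MELAS or the Rieske mutant cell line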;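 also: z relative to plate mean and SD of compound and empty wells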). The settings on record: low glucose.
Test [13] addresses NAD(+) hydrolase SARM1 (Homo sapiens) (UniProt Q6SZW1). In words: blocking NAD cleavage by SARM1 SAM-TIR – cell lysate, NAD-Glo luminescence (AID 1508614;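 active = compound whose remaining NAD level is above about 45 nM, limit read from the data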;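 also: higher remaining NAD means stronger inhibition of SARM1 NADase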). To be noted: SAM-TIR HEK293T lysate NADase, at 1 µM, stronger effect = higher value.
Test [14] addresses Mitogen-activated protein kinase 7 (Homo sapiens) (UniProt Q13164). In words: Gal4-ERK5 driven luciferase induction – cell-based, HTS, primary screen (AID 1508626;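 active = luciferase signal above three times the same-plate solvent-only control wells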;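 also: luciferase driven by Gal4-ERK5 fusion binding five Gal4 sites before minimal TATA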). The settings on record: HeLa Gal4-ERK5 transactivation, 18 h, at 5 µM, stronger effect = higher value.
Another test concerns F380Y. Put plainly: BK channel mutant inhibitors and activators – cell-based, U2OS BacMam, thallium flux, beta subunits, selectivity assay, profiling panel (AID 1259406).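 Also: initial slope of Thallos dye fluorescence rise after thallium is added; log ratio against the mean of 0.3% DMSO vehicle wells on the same plate.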 The settings on record: U2OS BacMam BK variants, at 30 µM.
The test system of the next test is F380Y/beta1. The description is as above. To be noted: U2OS BacMam BK variants, at 30 µM.
The next test deals with F380Y/beta2Delta. Described as above. To be noted: U2OS BacMam BK variants, at 30 µM.
The test system of the next test is F380Y/beta4. The description is as above. The settings on record: U2OS BacMam BK variants, at 30 µM.
Test [15] has as its target Calcium-activated potassium channel subunit alpha-1 (Homo sapiens) + Leucine-rich repeat-containing protein 26 (Homo sapiens) (UniProt Q12791+Q2I0M4). The description is as above. The settings on record: U2OS BacMam BK variants, F380Y/Slo1WT/gamma1, at 30 µM.
[16] abbreviates: measured here: epithelial PC-3E GFP cell survival.
Where [17] appears, read: measured here: mesenchymal TEM4-18 mCherry cell survival.
Setting [18] is: MELAS cybrid survival, CellTiter-Glo 48 h, stronger effect = higher value.
Setting [19] is: Rieske KO mouse fibroblast survival, CellTiter-Glo 72 h.

Sequence of Calcium-activated potassium channel subunit alpha-1 (Homo sapiens) + Leucine-rich repeat-containing protein 26 (Homo sapiens) (Q2I0M4 whole entry, looked up, one chain of several): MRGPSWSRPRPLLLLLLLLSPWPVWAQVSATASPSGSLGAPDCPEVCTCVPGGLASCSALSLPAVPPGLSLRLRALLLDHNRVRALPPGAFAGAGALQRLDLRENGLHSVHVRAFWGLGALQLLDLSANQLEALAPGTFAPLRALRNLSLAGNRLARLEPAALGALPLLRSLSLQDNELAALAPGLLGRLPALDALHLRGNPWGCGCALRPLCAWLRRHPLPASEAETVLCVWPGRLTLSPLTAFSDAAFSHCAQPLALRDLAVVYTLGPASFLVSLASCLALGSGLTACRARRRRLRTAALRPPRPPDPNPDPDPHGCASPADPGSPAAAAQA
Sequence of Mitogen-activated protein kinase 7 (Homo sapiens) (Q13164 whole entry, looked up, the tested form may be a part): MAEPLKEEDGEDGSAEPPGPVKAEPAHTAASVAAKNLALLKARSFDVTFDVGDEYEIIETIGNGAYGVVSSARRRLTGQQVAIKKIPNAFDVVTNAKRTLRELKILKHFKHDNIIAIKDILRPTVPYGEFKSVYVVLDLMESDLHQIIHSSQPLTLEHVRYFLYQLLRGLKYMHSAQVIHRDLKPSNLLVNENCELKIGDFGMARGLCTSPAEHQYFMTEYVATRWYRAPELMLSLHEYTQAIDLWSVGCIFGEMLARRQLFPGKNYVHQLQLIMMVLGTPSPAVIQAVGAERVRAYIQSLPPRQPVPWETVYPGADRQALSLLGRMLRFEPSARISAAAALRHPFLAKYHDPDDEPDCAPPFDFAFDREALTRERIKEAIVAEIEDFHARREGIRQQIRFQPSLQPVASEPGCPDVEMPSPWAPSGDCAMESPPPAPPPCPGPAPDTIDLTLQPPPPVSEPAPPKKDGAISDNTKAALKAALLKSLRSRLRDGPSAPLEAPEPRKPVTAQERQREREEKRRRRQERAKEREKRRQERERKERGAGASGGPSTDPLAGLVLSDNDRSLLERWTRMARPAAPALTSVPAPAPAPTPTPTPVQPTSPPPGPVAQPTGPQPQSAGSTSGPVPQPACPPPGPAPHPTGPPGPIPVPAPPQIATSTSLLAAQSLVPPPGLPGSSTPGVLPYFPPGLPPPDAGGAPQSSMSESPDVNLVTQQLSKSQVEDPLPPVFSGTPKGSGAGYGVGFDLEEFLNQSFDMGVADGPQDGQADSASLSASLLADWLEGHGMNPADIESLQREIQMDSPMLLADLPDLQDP
Sequence of NAD(+) hydrolase SARM1 (Homo sapiens) (Q6SZW1 whole entry, looked up, the tested form may be a part): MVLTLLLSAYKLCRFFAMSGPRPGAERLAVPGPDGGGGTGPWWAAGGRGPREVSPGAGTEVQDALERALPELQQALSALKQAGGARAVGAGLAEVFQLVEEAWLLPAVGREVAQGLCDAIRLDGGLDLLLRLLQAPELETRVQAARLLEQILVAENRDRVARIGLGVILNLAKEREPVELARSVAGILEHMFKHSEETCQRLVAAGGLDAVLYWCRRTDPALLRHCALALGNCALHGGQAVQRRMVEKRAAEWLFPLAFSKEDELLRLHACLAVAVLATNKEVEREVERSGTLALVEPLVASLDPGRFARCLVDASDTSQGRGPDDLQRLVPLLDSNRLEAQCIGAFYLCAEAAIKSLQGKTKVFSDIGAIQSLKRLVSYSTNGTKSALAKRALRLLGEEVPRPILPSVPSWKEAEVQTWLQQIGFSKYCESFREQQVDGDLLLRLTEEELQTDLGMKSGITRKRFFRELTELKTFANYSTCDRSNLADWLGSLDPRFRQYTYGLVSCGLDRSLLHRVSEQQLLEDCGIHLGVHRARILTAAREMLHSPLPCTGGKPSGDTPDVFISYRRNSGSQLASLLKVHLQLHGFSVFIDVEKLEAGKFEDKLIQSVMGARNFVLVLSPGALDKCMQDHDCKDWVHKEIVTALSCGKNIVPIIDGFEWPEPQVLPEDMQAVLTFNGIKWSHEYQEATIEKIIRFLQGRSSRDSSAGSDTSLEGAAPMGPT
Sequence of 6-phosphogluconate dehydrogenase, decarboxylating (Homo sapiens) (P52209 whole entry, looked up): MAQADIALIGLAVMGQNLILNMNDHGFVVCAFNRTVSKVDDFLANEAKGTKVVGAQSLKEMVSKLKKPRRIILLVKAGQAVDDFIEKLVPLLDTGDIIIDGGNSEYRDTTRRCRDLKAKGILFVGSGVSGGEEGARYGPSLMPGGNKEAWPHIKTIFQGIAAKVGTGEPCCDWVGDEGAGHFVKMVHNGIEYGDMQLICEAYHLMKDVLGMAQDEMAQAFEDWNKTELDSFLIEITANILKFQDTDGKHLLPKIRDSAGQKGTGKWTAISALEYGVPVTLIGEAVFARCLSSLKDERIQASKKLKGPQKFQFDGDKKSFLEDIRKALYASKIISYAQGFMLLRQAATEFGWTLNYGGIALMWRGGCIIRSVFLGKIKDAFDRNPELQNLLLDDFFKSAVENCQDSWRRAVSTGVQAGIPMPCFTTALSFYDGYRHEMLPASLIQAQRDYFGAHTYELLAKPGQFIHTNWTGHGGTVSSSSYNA

For the molecule `c1ccc(CC2=NCCN2)cc1`, the nuclear beta-catenin stimulation was 0.4% (inactive) in test [1] (at 10 µM) and 1% in [1] (stimulation, at 2 µM). The insulin secretion stimulation in test [2] is -1% (inactive). Besides, the viability decrease in test [3] is -3.85% (inactive). Besides, the tube area decrease in [4] was -0.5% (inactive). For the same molecule, in test [5], the GLP1 secretion stimulation was 1.9% (inactive). Besides, the inhibition of viability in [6] was -10.6% (inactive). Further, the viability decrease (inhibition) in test [7] was 15.1% (inactive); in [8] it was 5.35% (inactive). Moreover, the inhibition (commonly the relative decrease from the control value, in per cent) in test [9] was -8.93% (inactive). In addition, the mean signal in test [10] is 271 (inactive). The red/green cell ratio (normalised) in test [11] was 1.19 (inactive). Besides, the normalised cell number in test [11] (setting [16]) came out at 0.88; in [11] (setting [17]) it was 1.04. In addition, the z-score in test [12] (setting [18]) was -0.147 (inactive) and 0.373 (inactive); in test [12] (setting [19]), -0.183 and 0.131. In addition, in test [13], the remaining NAD is 10 nM (inactive). In addition, in [14], the luciferase signal was 44 AU (inactive). For the same molecule, the log fold change Tl+ flux in the test with F380Y was 0.00977 (inactive); in the test with F380Y/beta1, 0.0105 (inactive); with F380Y/beta2Delta, -0.0174 (inactive); with F380Y/beta4, -0.03 (inactive); in [15], -0.0313 (inactive).
Consider `O=C(O)[C@@H]1CSCN1`, for which the nuclear beta-catenin stimulation is 0% (inactive) in [1] (at 10 µM) and 0.2% in test [1] (stimulation, at 2 µM). In addition, the insulin secretion stimulation in test [2] is -2.5% (inactive). The viability decrease in test [3] is -3.1% (inactive). Further, the tube area decrease in [4] is 16.2% (inactive). In [5], the GLP1 secretion stimulation is -0.4% (inactive). The inhibition of viability in test [6] is 3.3% (inactive). In addition, the results for the viability decrease (inhibition) in test [7] and in test [8] were 38.4% (inactive) and 11.6% (inactive), respectively.
In the case of `CCOC(=O)c1cccnc1`, the nuclear beta-catenin stimulation in test [1] (at 10 µM) is 0.1% (inactive); in test [1] (stimulation, at 2 µM), 0.3%. In addition, the insulin secretion stimulation in test [2] is -2.3% (inactive). For the same molecule, the viability decrease in [3] is -2.55% (inactive). In addition, the tube area decrease in test [4] is -7.8% (inactive). Also, the GLP1 secretion stimulation in test [5] was 1.1% (inactive). In addition, the inhibition of viability in [6] was -17.8% (inactive). In addition, the viability decrease (inhibition) in [7] was 58.1% (active); in [8], -9.05% (inactive).
As to `CN(C)CCCN1c2ccccc2CCc2ccc(Cl)cc21`, the nuclear beta-catenin stimulation in test [1] (at 10 µM) was 2.9% (inactive); in test [1] (stimulation, at 2 µM), 2.5%. In addition, the insulin secretion stimulation in test [2] is 5.4% (inactive). Besides, the viability decrease in test [3] is -53% (inactive). In addition, in [4], the tube area decrease is 23.1% (inactive). The GLP1 secretion stimulation in [5] is 13.3% (inactive). Besides, in test [6], the inhibition of viability is 67.4% (active). The viability decrease (inhibition) in [7] was 61.1% (active); in test [8], 61.8% (active). In test [9], the inhibition was 13.8% (inactive). In [10], the mean signal is 222 (inactive). Besides, the red/green cell ratio (normalised) in [11] is 1.09 (inactive). The normalised cell number came to 0.96 in [11] (setting [16]) and 1.05 in test [11] (setting [17]). Further, the z-score in test [12] (setting [18]) was -0.661 (inactive) and 0.117 (inactive); in test [12] (setting [19]), -0.587 and 0.253. For the same molecule, in test [13], the remaining NAD was 10 nM (inactive). The luciferase signal in test [14] is 32 AU (inactive). Moreover, the log fold change Tl+ flux with F380Y is -0.0375 (inactive); with F380Y/beta1, -0.109 (inactive); in the test with F380Y/beta2Delta it was -0.0656 (inactive); in the test with F380Y/beta4, 0.151 (active); in test [15], -0.0105 (inactive).
Consider `Cc1ccc(C(C)OC(=O)C2(C)CCC(C(=O)O)C2(C)C)cc1` (stereo not drawn), for which the nuclear beta-catenin stimulation was -0.2% (inactive) in test [1] (at 10 µM) and -2.1% in test [1] (stimulation, at 2 µM). Further, the insulin secretion stimulation in test [2] was 2.1% (inactive). In addition, the viability decrease in test [3] is -5% (inactive). Further, in [4], the tube area decrease was -0.8% (inactive). In addition, the GLP1 secretion stimulation in test [5] is 0.6% (inactive). For the same molecule, the inhibition of viability in [6] was 0.3% (inactive). For the same molecule, the viability decrease (inhibition) in [7] was -11.8% (inactive); in test [8], 14.4% (inactive).
